Rows were chosen to be rich in hits. Some 2.3% of all compounds tested hit in one or more screens of this group.
M1 ag: human M1 muscarinic receptor agonists, primary screen, Fluo-8 calcium fluorescence, CHO-K1 cells, HTS; Muscarinic acetylcholine receptor M1 (Homo sapiens), P11229; CHO-K1 hM1, agonist mode; 0% DMSO, 100% acetylcholine EC100; activation, % at 3 µM; 0.33% of 360,000 active; AID 588814, 2011;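 active means activation above the run's mean compound activation plus 3 SD, cut at about 16% in these data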;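 further: peak over basal fluorescence ratio within a 140 s kinetic read after compound addition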
Target sequence (P11229 whole entry, looked up): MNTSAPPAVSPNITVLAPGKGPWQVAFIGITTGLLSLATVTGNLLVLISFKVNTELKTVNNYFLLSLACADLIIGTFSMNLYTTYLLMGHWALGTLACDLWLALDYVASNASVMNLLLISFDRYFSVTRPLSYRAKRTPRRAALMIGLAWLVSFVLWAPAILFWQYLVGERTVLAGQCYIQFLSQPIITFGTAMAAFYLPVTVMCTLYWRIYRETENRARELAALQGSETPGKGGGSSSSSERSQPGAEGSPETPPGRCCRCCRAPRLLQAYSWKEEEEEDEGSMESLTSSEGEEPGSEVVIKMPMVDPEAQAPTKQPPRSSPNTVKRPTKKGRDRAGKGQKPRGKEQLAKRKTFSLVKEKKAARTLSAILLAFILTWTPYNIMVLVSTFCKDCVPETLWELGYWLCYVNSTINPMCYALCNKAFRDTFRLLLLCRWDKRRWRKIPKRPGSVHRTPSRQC
CHO-K1 Ca antag: counter-screen for M1 antagonists: effect in parental CHO-K1 cells; ATP-induced calcium, Fluo-8 fluorescence; 0.6% of 360,000 active; inhibition, % at 3 µM;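 active means inhibition above a per-plate cutoff, the plate's mean sample inhibition plus 3 SD, cut at about 24% in these data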
M1 PAM: human M1 muscarinic receptor positive allosteric modulators, primary screen, CHO-K1 cells, Fluo-8 calcium fluorescence, 1536-well | Muscarinic acetylcholine receptor M1 (Homo sapiens), P11229 | CHO-K1 hM1, ACh EC20; 0% = ACh EC20, 100% = maximal ACh | activation, % at 3 µM | 0.088% of 360,000 active; in the data active means activation above about 19%, passing the limit was not always enough
M1 antag: human M1 muscarinic receptor antagonists, primary screen, CHO-K1 cells, Fluo-8 calcium fluorescence, 1536-well; 1.3% of 360,000 active; inhibition, % at 3 µM; AID 588852, 2011; CHO-K1 hM1, ACh EC80 antagonist;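 active means percent inhibition above its own plate's cutoff, namely the mean of that plate's compound wells plus 3 SD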;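 further: peak over basal fluorescence ratio during 140 s after agonist addition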
M1 ag parental: counter-screen for M1 agonists: effect in parental CHO-K1 cells. Fluo-8 calcium fluorescence; scaled to maximal ATP response, vehicle zero. activation, % at 3 µM. 0.48% of 360,000 active; in the data active means activation above about 15%;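 further: untransfected CHO-K1 host cells lacking M1 receptor as counterscreen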
M1 PAM parental: nonselective calcium activators in parental CHO-K1 cells, primary screen, counter-screen for M1 PAM project, cell-based, Fluo-8 calcium fluorescence, full deck, 1536-well; ATP EC20; 0% at ATP EC20, 100% at ATP max; activation, % at 3 µM; 0.02% of 360,000 active; AID 602247, 2012;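 active means activation above the run cutoff, the mean activation of all test compounds plus 3 SD, cut at about 40% in these data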;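 further: peak over basal fluorescence ratio in a 140 s read after ATP addition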
Of the large screens only hits and unclear results are named; the others gave an inactive call.

COc1ccc(CCC(=O)NCCS(=O)(=O)N2CCN(c3ccccc3)CC2)cc1	none
Cn1c2ccccc2c(=O)c2ccc(C#CC3(O)CCCCC3)cc21	M1 antag 39.2
CCS(=O)(=O)c1ccc2oc(SCC(=O)Nc3ccc(OC)cc3OC)nc2c1	none
CCN(CC)CCNCC(O)(c1ccc(Cl)cc1)c1ccc(Cl)cc1	M1 antag 51.0
Cc1ccccc1NS(=O)(=O)c1ccc2c(c1)n(C)c(=O)n2C	M1 ag parental 15.4
CC(=O)c1ccc(NS(=O)(=O)c2cccc3cccnc23)cc1	none
O=C(NCCN1CCCC(O)C1)c1cc(COc2cccc(C(F)(F)F)c2)on1 (stereo unspecified)	none
Cn1nc(CC(=O)NCc2ccc(C(F)(F)F)cc2)c2ccccc2c1=O	none
Cc1cn([C@H]2C[C@H](O)[C@@H](CNC=O)O2)c(=O)[nH]c1=O	none
Cn1nc(C(C)(C)C)cc1C(=O)N1CCCCC1c1cc(C(=O)Nc2ccccc2Cl)no1 (stereo unspecified)	CHO-K1 Ca antag 24
Cc1ccccc1OCCC(=O)OCC(=O)c1c(N)n(CC(C)C)c(=O)n(C)c1=O	CHO-K1 Ca antag 24, M1 antag 38, M1 ag parental 15
OC[C@H]1O[C@@H](c2nc(-c3ccc(CN4CCOCC4)cc3)no2)[C@H](O)[C@@H](O)[C@H]1O	none
O=C(NC(=S)Nc1ccc(S(=O)(=O)Nc2nccs2)cc1)C1CC1	none
CCOC(=O)c1cn(Cc2ccc(C)cc2)c2cc(F)ccc2c1=O	M1 ag 17
CCOC(=O)C1CCCN(C(=O)c2ccc(F)c(C)c2)CC1 (stereo unspecified)	none
CN(C(=O)CCc1ccccc1F)C1CCCN(Cc2ccccc2F)C1 (stereo unspecified)	none
CCN(CC)CCOC(=O)C12CC3CC(CC(C3)C1)C2	M1 antag 40.8
CCc1nn2cc(C(=O)c3cc(Cl)ccc3O)cnc2c1-c1ccc(F)cc1	M1 antag 43.0
O=C(NCc1cccnc1)c1cc(C2CCCCN2C(=O)c2ccc3ccccc3c2)on1 (stereo unspecified)	none
O=C(CN1C(=O)/C(=C/c2ccc(Cl)cc2)SC1=S)NC1C=CS(=O)(=O)C1 (stereo unspecified)	none
CC(C)NC(=O)C(Sc1ccccc1)c1ccccc1 (stereo unspecified)	CHO-K1 Ca antag 24
O=C(CN1CCN(c2ccc(F)cc2)CC1)N1N=CCC1c1ccccc1 (stereo unspecified)	M1 antag 102.8
CCN1CCN(c2ccc(S(=O)(=O)N3CCOCC3)cc2NC(=O)c2cc(F)c(F)c(F)c2F)CC1	none
Cc1ccc(F)c(S(=O)(=O)NC(=O)C2(C)CCN2C(=O)C/C=C/c2ccccc2)c1 (stereo unspecified)	none
OC(COC(c1ccc(F)cc1)c1ccc(F)cc1)CN1CCCC(C(F)(F)F)C1 (stereo unspecified)	none
O=C(CC1SC(=Nc2ccccc2)N(CCCO)C1=O)Nc1ccc(Cl)cc1 (stereo unspecified)	M1 antag 30.4
CN(C)CCCOC(=O)c1ccc(Cl)cc1Cl	none
N#C/C(=C(/O)CN1CCCC1)c1nc(-c2ccccc2)cs1	none
C=CCN1C(=O)S/C(=C/c2ccc(Sc3nc4ccccc4[nH]3)o2)C1=O	CHO-K1 Ca antag 26
CC1CC(C)CN(C(=O)COC(=O)c2ccc(N3CCCC3=O)cc2)C1 (stereo unspecified)	none
CCN(CC)CC#CC(O)(c1ccccc1)c1ccccc1	M1 antag 99.4
CNC(=O)COC(=O)c1ccccc1Oc1ccccc1	CHO-K1 Ca antag 28.7
COc1cc(OC)c(OC)cc1CCC(C)NCCC(c1ccccc1)c1ccccc1 (stereo unspecified)	M1 antag 73.7
CC(C)NC(=O)N(C)C[C@H]1Oc2cc(C#Cc3ccc(F)cc3)ccc2S(=O)(=O)N([C@H](C)CO)C[C@H]1C	none

Bioassay records as filed in PubChem.
